Several values for one entry are separate records, joined by “and”; a condition that tells them apart may be missing. Equal values may be shown once. Results filed as inconclusive are left out. Activity calls are given as the source filed them. Calls come from the whole dose curve; as a rule, active = well fitted curve in the direction sought with a large enough effect; inconclusive = small, poorly fitted or top-dose-only effect, or another doubt; inactive = no such curve, though single readings can be large; an effect the other way counts as inactive or inconclusive.
What was measured:
[1] = target: Cytochrome P450 3A7 (Homo sapiens) (UniProt P24462); test: Cytochrome P450 family 3 subfamily A member 7 (CYP3A7) small molecule antagonists: luciferase biochemical qHTS assay (AID 1963596); note: % is set by controls: 0 for no effect and ±100 for the full control effect; nearly all actives have a fitted effect of over 40% in size
Chain of Cytochrome P450 3A7 (Homo sapiens) (P24462 whole entry, looked up): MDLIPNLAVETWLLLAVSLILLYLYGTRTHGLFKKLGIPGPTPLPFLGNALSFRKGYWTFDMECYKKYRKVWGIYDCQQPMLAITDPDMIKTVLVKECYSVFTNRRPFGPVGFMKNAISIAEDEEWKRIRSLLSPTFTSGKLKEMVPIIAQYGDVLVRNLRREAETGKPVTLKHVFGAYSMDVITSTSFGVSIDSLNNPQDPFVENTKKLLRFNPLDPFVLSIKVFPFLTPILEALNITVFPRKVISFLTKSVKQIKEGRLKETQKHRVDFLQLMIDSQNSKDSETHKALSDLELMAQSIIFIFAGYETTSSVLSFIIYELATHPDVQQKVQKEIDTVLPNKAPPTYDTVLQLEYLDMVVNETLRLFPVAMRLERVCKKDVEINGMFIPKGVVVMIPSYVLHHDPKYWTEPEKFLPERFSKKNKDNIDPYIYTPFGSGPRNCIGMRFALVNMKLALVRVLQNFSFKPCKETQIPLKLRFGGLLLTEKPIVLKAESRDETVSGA
Summary of the method: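 Enzyme-substrate mix + cpd (DMSO), 10 min RT; + NADPH regen system, 1 h RT; + luciferin detection reagent, 20 min RT; luminescence read. Proluciferin substrate, P450-Glo format, 1536-well qHTS.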

[2] = Viability qHTS for spleen associated tyrosine kinase inhibitor (SYKi) naive MV4-11 cells (AID 1963823); note: nearly all actives have a fitted effect of over 40% in size; note: potency is the fitted concentration of half-maximal effect
Summary of the method: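 Cells: MV4-11, SYK inhibitor naive, 500 per well. Treatment: library compounds, 72 hr, 37 C, 5% CO2. Read-out: CellTiter-Glo luminescence after 10 min RT.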

[3] = Viability qHTS for spleen associated tyrosine kinase inhibitor (SYKi) drug resistant MV4-11 cells (AID 1963824); note: nearly all actives have a fitted effect of over 35% in size; note: potency is the fitted concentration of half-maximal effect
Summary of the method: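 SYK-inhibitor-resistant MV4-11 AML cells were seeded at 500 per well onto compound and cultured 72 hours (37 °C, 5% CO2). CellTiter-Glo was then added, and after 10 min at room temperature, luminescence gave viability.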

[4] = Cellular viability qHTS for adrenocortical cancer (ACC) cell line NCI-H295R (AID 1963990); note: nearly all actives have a fitted effect of over 60% in size; note: potency is the fitted concentration of half-maximal effect;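 for activity change, negative = viability loss: 0% = DMSO only wells and -100% = full killing with cytotoxic reference compound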
Summary of the method: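 CellTiter-Glo ATP luminescence, read 48 h after compound addition, measured viability of NCI-H295R adrenocortical cells grown serum-free with ITS. Final concentrations spanned up to 46 uM. Data normalized to DMSO and doxorubicin, fitted for IC50 and maximal response.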

[5] = Cellular viability qHTS for adrenocortical cancer (ACC) cell line SW-13 (AID 1963989); conditions: SW-13 ACC cells viability, CellTiter-Glo, 48 h; activity (max response): stronger effect = lower value;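 note: cells grown in serum-free medium with ITS supplement; % is set by controls: 0 for no effect and ±100 for the full control effect; nearly all actives have a fitted effect of over 65% in size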
Summary of the method: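 Viability was read as CellTiter-Glo luminescence after 48 h compound treatment (up to 46 uM final) of SW-13 cells grown serum-free; titration curves were fit with a four-parameter logistic model to give IC50 and efficacy.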

[6] = Quantitative highthroughput screen to assess conditional lethalithy of NOMO1 cells grown in RPMI1640 with dialyzed fetal bovine serum (RPMI+ds) (AID 1963877);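 note: series mostly up to about 46 µM; 100% = DMSO control wells and 0% = empty wells; nearly all actives have a fitted effect of over 30% in size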
Summary of the method: (§1)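 Each medium arm—HPLM with 10% dialyzed FBS, or RPMI1640 with 5 mM glucose and 10% untreated or dialyzed FBS—was screened against an 11-point, 3-fold compound titration for 48 h at 37 °C, with CellTiter-Glo luminescence as endpoint.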

[7] = Quantitative highthroughput screen to assess conditional lethalithy of NOMO1 cells grown in Human Plasma-Like Medium with dialyzed fetal bovine serum (HPLM+ds) (AID 1963878);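 note: 100% = DMSO wells and 0% = empty wells on each plate; nearly all actives have a fitted effect of over 35% in size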
Summary of the method: as §1

[8] = Quantitative highthroughput screen to assess conditional lethalithy of P12 Ichikawa cells grown in Human Plasma-Like Medium with dialyzed fetal bovine serum (HPLM+ds) (AID 1963879); conditions: Potency: viability; note: series mostly up to about 46 µM; nearly all actives have a fitted effect of over 35% in size
Summary of the method: as §1

[9] = Quantitative highthroughput screen to assess conditional lethalithy of P12 Ichikawa cells grown in RPMI1640 with dialyzed fetal bovine serum (RPMI+ds) (AID 1963880); conditions: Potency: P12-Ichikawa viability;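 note: 100% = DMSO wells and 0% = empty wells on each plate; nearly all actives have a fitted effect of over 35% in size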
Summary of the method: as §1

[10] = Quantitative highthroughput screen to assess conditional lethalithy of P12 Ichikawa cells grown in RPMI1640 with untreated serum (RPMI+s) (AID 1963881); conditions: Potency: viability
Summary of the method: as §1

[11] = Quantitative highthroughput screen to assess conditional lethalithy of SEM cells grown in Human Plasma-Like Medium with dialyzed fetal bovine serum (HPLM+ds) (AID 1963882)
Summary of the method: as §1

[12] = Quantitative highthroughput screen to assess conditional lethalithy of SEM cells grown in RPMI1640 with unreated serum (RPMI+s) (AID 1963883)
Summary of the method: as §1

[13] = Quantitative highthroughput screen to assess conditional lethalithy of SEM cells grown in RPMI1640 with dialyzed fetal bovine serum (RPMI+ds) (AID 1963884)
Summary of the method: as §1

O=C1NC(=O)[C@@]2(CCOc3ccc(F)cc32)N1
inactive: Potency [1] | Potency [2] | Potency [3] | Potency [4]

CCn1c(=O)c(-c2ccn[nH]2)cc2c(C)nc(N)nc21
inactive: Potency [1]
active: Potency [2] 1.46 µM | Potency [3] 2.91 µM | Potency [4] 7.08 µM

CN1CCN(CC(=O)N2c3ccccc3C(=O)Nc3cccnc32)CC1
inactive: activity change, negative = inhibition [1] 12.3% [at 4.83 µM] | viability (% of control) [2] 98.6% [at 4.97 µM] | viability, % of control [3] 96.6% [at 4.97 µM] | activity change, negative = viability loss [4] -2.51% [at 3.81 µM]

CC(C)NNC(=O)c1ccncc1
inactive: Potency [1] | Potency [2] | Potency [3] | Potency [4]

COc1cc(C(=O)NCc2ccc(OCCN(C)C)cc2)cc(OC)c1OC
inactive: Potency [1] | Potency [2] | Potency [3] | activity (max response) [5] -6.7% | Potency [4]

Cc1cnc(NC(=O)C2=C(O)c3ccccc3S(=O)(=O)N2C)s1
inactive: Potency [1] | Potency [2] | Potency [6] | Potency [7] | Potency [8] | Potency [9] | Potency [10] | Potency [11] | Potency [12] | Potency [13] | activity (max response) [5] 12.3% [middle of 4 runs] | Potency [4]

C[C@H]1O[C@@H](O[C@H]2[C@@H](O)C[C@H](O[C@H]3[C@@H](O)C[C@H](O[C@H]4CC[C@@]5(C)[C@H](CC[C@@H]6[C@@H]5C[C@@H](O)[C@]5(C)[C@@H](C7=CC(=O)OC7)CC[C@]65O)C4)O[C@@H]3C)O[C@@H]2C)C[C@H](O)[C@@H]1O
active: Potency [2] 103 nM and 118 nM | Potency [3] 58 nM and 118 nM | Potency [4] 0.126 µM
inactive: Potency [1]
